Experimental data taken from PubChem BioAssay (NCATS).
Inconclusive results are not listed. Activity calls are given as the source filed them. Unless noted, calls come from the whole dose curve; as a rule, active = well fitted curve in the direction sought with a large enough effect; inconclusive = small, poorly fitted or top-dose-only effect, or another doubt; inactive = no such curve, though single readings can be large; an effect the other way counts as inactive or inconclusive.

What was measured:
[1] = molecular target: Aldehyde dehydrogenase, mitochondrial (Homo sapiens) (UniProt P05091); assay: qHTS for Inhibitors of the Aldehyde Dehydrogenase Family (ALDH2) Validation screens (AID 2061302; active = well fitted inhibition curve with a large enough effect; title and protocol of this record describe different tests;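 note: plate controls were DMSO vehicle for no effect and maximal DPI positive control response for full effect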); conditions: ALDH inhibition qHTS; series mostly up to 42.6 µM
[2] = BET inhibitor-based combinations targeting novel dependencies in MECOM-rearranged (r) AML: SET-2 cell line (AID 2202231); conditions: SET-2 AML cells viability, CellTiter-Glo luminescence, 48 h; viability: active compounds read low, concentration not given here; note: nearly all actives have a fitted effect of over 35% in size; note: potency is the fitted concentration of half-maximal effect;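 for viability: plate controls were DMSO treated cells for no effect and wells without cells for full effect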
Procedure, shortened: (§1)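 Luminescent ATP readout (CellTiter-Glo) after 48 hr drug exposure gives viability. Curves span 11 concentrations and are normalized to DMSO and empty wells. Activity is reported as area under the curve and its Z-transform within each cell line.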

[3] = BET inhibitor-based combinations targeting novel dependencies in MECOM-rearranged (r) AML: MV-4-11 cell line (AID 2202233); conditions: MV-4-11 AML viability, CellTiter-Glo luminescence, 48 h; series mostly up to 46 µM; note: nearly all actives have a fitted effect of over 45% in size; note: potency is the fitted concentration of half-maximal effect
Procedure, shortened: (§2)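 Luminescent ATP readout (CellTiter-Glo, 15 min at room temperature) after 48 hr drug exposure gave viability. Dose-response curves, normalized to DMSO and empty-well controls, were summarized as area under the curve and its mean-centred Z-score.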

[4] = BET inhibitor-based combinations targeting novel dependencies in MECOM-rearranged (r) AML: HNT-34 cell line (AID 2202234); conditions: HNT-34 AML viability, CellTiter-Glo luminescence, 48 h; series mostly up to 46 µM; note: nearly all actives have a fitted effect of over 35% in size; note: potency is the fitted concentration of half-maximal effect
Procedure, shortened: as §2

[5] = molecular target: Retinaldehyde dehydrogenase 3 (Homo sapiens) (UniProt P47895); assay: qHTS for Inhibitors of the Aldehyde Dehydrogenase Family (ALDH1A3) Validation screen (AID 2061312); conditions: ALDH1A3 enzyme inhibition qHTS validation, fluorescence; series mostly up to 84.7 µM; note: % is set by controls: 0 for no effect and ±100 for the full control effect; nearly all actives have a fitted effect of over 45% in size
[6] = BET inhibitor-based combinations targeting novel dependencies in MECOM-rearranged (r) AML: OCI-AML3 cell line (AID 2202232); conditions: CellTiter-Glo luminescence, 48 h; Potency: OCI-AML3 viability; series mostly up to 46 µM; note: nearly all actives have a fitted effect of over 35% in size; note: potency is the fitted concentration of half-maximal effect
Procedure, shortened: as §1

[7] = BET inhibitor-based combinations targeting novel dependencies in MECOM-rearranged (r) AML: AML-191 cell line (AID 2202236; note: nearly all actives have a fitted effect of over 35% in size; note: potency is the fitted concentration of half-maximal effect); conditions: AML-191 viability, CellTiter-Glo luminescence, 48 h; series mostly up to 46 µM
Procedure, shortened: as §1

[8] = molecular target: Aldehyde dehydrogenase, mitochondrial (Homo sapiens) (UniProt P05091); assay: qHTS for Inhibitors of the Aldehyde Dehydrogenase Family (ALDH2) Confirmatory screens (AID 2061303; active = well fitted inhibition curve with a large enough effect; title and protocol of this record describe different tests; note: nearly all actives have a fitted effect of over 45% in size; note: potency is the fitted concentration of half-maximal effect); conditions: ALDH inhibition qHTS; series mostly up to 45.4 µM
[9] = BET inhibitor-based combinations targeting novel dependencies in MECOM-rearranged (r) AML: UCSD-AML1 cell line (AID 2202235); conditions: UCSD-AML1 AML cells viability, CellTiter-Glo, 48 h; series mostly up to 46 µM; note: nearly all actives have a fitted effect of over 40% in size; note: potency is the fitted concentration of half-maximal effect
Procedure, shortened: as §2

[10] = BET inhibitor-based combinations targeting novel dependencies in MECOM-rearranged (r) AML: AML-194 cell line (AID 2202237; note: nearly all actives have a fitted effect of over 40% in size; note: potency is the fitted concentration of half-maximal effect); conditions: AML-194 (MECOM-r AML) viability, CellTiter-Glo, 48 h; series mostly up to 46 µM
Procedure, shortened: as §1

[11] = qHTS for Inhibitors of the Aldehyde Dehydrogenase Family (ALDH1A2, ALDH1A3, ALDH2, ALDH3A1) (AID 2061307); conditions: ALDH inhibition qHTS; series mostly up to 50.3 µM; note: nearly all actives have a fitted effect of over 50% in size; for Potency: test system not described further here; potency is the fitted concentration of half-maximal effect
[12] = molecular target: Aldehyde dehydrogenase, mitochondrial (Homo sapiens) (UniProt P05091); assay: qHTS for Inhibitors of the Aldehyde Dehydrogenase Family (ALDH2) Primary screen (AID 2061308); conditions: ALDH2 enzyme inhibition qHTS, 1536-well; series mostly up to 56 µM; note: nearly all actives have a fitted effect of over 55% in size; note: potency is the fitted concentration of half-maximal effect
[13] = molecular target: Retinaldehyde dehydrogenase 3 (Homo sapiens) (UniProt P47895); assay: qHTS for Inhibitors of the Aldehyde Dehydrogenase Family (ALDH1A3) Confirmatory screens (AID 2061311); conditions: ALDH inhibition qHTS; series mostly up to 46 µM; note: nearly all actives have a fitted effect of over 60% in size; note: potency is the fitted concentration of half-maximal effect
[14] = molecular target: Retinal dehydrogenase 2 (Homo sapiens) (UniProt O94788); assay: qHTS for Inhibitors of the Aldehyde Dehydrogenase Family (ALDH1A2) Confirmation screens (AID 2061314); conditions: ALDH1A2 enzyme inhibition qHTS confirmation; series mostly up to 45.9 µM; note: nearly all actives have a fitted effect of over 65% in size; note: potency is the fitted concentration of half-maximal effect
[15] = molecular target: Retinaldehyde dehydrogenase 3 (Homo sapiens) (UniProt P47895); assay: qHTS for Inhibitors of the Aldehyde Dehydrogenase Family (ALDH1A3) Primary screen (AID 2061315); conditions: ALDH inhibition qHTS; series mostly up to 56 µM;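 note: plate controls were DMSO vehicle for no effect and reference inhibitor for full effect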
[16] = molecular target: Aldehyde dehydrogenase 1A1 (Homo sapiens) (UniProt P00352); assay: qHTS for Inhibitors of the Aldehyde Dehydrogenase Family (ALDH1A1) Confirmatory screens (AID 2061316); conditions: ALDH inhibition qHTS; series mostly up to 47.3 µM; note: nearly all actives have a fitted effect of over 65% in size

O=c1c(-c2ccc(O)cc2)coc2cc(O[C@@H]3O[C@H](CO)[C@@H](O)[C@H](O)[C@H]3O)ccc12
inactive: Potency [1] | viability [2] 119% | Potency [4]
active: Potency [3] 20900 nM

CN[C@H]1CC[C@@H](c2ccc(Cl)c(Cl)c2)c2ccccc21
inactive: Potency [1] | Potency [5]
active: Potency [6] 13200 nM | Potency [7] 18600 nM

Cc1cc(C(F)(F)F)nc(CNc2cc(C)nc3c(C)c(C)nn23)n1
inactive: Potency [8]

Cn1c(=O)c2c(ncn2C)n(C)c1=O
inactive: Potency [1] | Potency [5] | viability [2] 97.8% | Potency [6] | Potency [3] | Potency [4] | Potency [9] | Potency [7] | Potency [10]

CC(=O)OCC(CCn1cnc2cnc(N)nc21)COC(C)=O
inactive: Potency [1] | Potency [5] | viability [2] 121% | Potency [6] | Potency [3] | Potency [4] | Potency [9] | Potency [7] | Potency [10]

CCCC(CCC)C(=O)O
inactive: Potency [1] | Potency [5] | viability [2] 112% | Potency [6] | Potency [3] | Potency [4] | Potency [9] | Potency [7] | Potency [10]

CCCCOc1ccc(S(=O)(=O)NCc2csc(-c3ccc(OC)cc3)n2)cc1
inactive: Potency [8]

O=c1[nH]cnc2[nH]ncc12
inactive: Potency [1] | Potency [5] | viability [2] 124% | Potency [6] | Potency [3] | Potency [9] | Potency [7] | Potency [10]

COc1cc2c(cc1OC)C1CC(=O)C(CC(C)C)CN1CC2 (configuration not stated)
inactive: Potency [1] | Potency [5] | viability [2] 109% | Potency [6] | Potency [4] | Potency [9] | Potency [7] | Potency [10]

CCC1(c2ccccc2)C(=O)NCNC1=O
inactive: Potency [1] | Potency [5] | viability [2] 109% | Potency [6] | Potency [3] | Potency [4] | Potency [9] | Potency [7] | Potency [10]

CC(=O)[C@]1(O)Cc2c(O)c3c(c(O)c2[C@@H](O[C@H]2C[C@H](N)[C@H](O)[C@H](C)O2)C1)C(=O)c1ccccc1C3=O
active: Potency [2] 468 nM | Potency [6] 186 nM | Potency [3] 66.1 nM | Potency [4] 186 nM | Potency [9] 148 nM | Potency [7] 186 nM | Potency [10] 235 nM
inactive: Potency [1]

N[C@@H](Cc1ccc(O)c(O)c1)C(=O)O
inactive: Potency [1] | viability [2] 105% | Potency [6] | Potency [3] | Potency [4] | Potency [7] | Potency [10]

CCC1(C)CC(=O)NC1=O (configuration not stated)
inactive: Potency [1] | Potency [5] | viability [2] 115% | Potency [6] | Potency [3] | Potency [4] | Potency [7] | Potency [10]

C[C@]12CCC(=O)C=C1CC[C@@H]1[C@@H]2[C@@H](O)C[C@@]2(C)[C@H]1CC[C@]2(O)C(=O)CO
active: Potency [7] 417 nM
inactive: Potency [1] | Potency [5] | viability [2] 113% | Potency [6] | Potency [3] | Potency [4] | Potency [9] | Potency [10]

CC1=C(c2ccc(C)cc2)S(=O)(=O)N(Cc2ccc(C(=O)NCc3cccc(C)c3)cc2)C1=O
inactive: Potency [8]

COc1cc(CNc2ncnc3ccc(-c4c(C)noc4C)cc23)cc(OC)c1OC
inactive: Potency [8] | Potency [11] | Potency [12] | Potency [13] | Potency [14] | Potency [15]

CCOc1ccc(NC(=O)CN(C)S(=O)(=O)c2ccc3c(c2)c(=O)n(C)c(=O)n3C)cc1
inactive: Potency [8]

NC1CCC(n2cc(C(=O)NCc3cc(-c4cccnc4)no3)nn2)CC1 (configuration not stated)
inactive: Potency [8]

C[C@H]1CO[C@@H]2Cn3cc(C(=O)NCc4ccc(F)cc4F)c(=O)c(O)c3C(=O)N12
inactive: Potency [8] | Potency [11] | Potency [12] | Potency [13] | Potency [5] | Potency [14] | Potency [15] | Potency [16]

Oc1cc(Nc2cccnc2)cc2cccnc12
inactive: Potency [8] | Potency [11] | Potency [12] | Potency [14]
active: Potency [13] 283 nM

COc1ccc(-c2noc(CC(=O)Nc3ccc(C)c(F)c3)n2)cc1
inactive: Potency [8]

COc1cccc(N2CCN(C(=O)CCS(=O)(=O)c3ccc4c(c3)oc(=O)n4C)CC2)c1
inactive: Potency [8]

COc1ccc(CN2C(=O)c3ccccc3NC2c2ccc(OC)c(COc3ccc(NC(C)=O)cc3)c2)cc1 (configuration not stated)
active: Potency [8] 17800 nM | Potency [11] 7940 nM | Potency [13] 2240 nM | Potency [14] 6340 nM
inactive: Potency [12] | Potency [15]

CCOC(=O)c1ccccc1NC(=O)N1CCN(Cc2cc(=O)n3nc(-c4ccccc4)sc3n2)CC1
inactive: Potency [8]

COc1ccc(O)c(C2Nc3ccccc3C(=O)N2Cc2ccccc2)c1 (configuration not stated)
inactive: Potency [8] | Potency [12]
active: Potency [11] 12700 nM

Oc1cc(Nc2ccccc2)cc2cccnc12
inactive: Potency [8] | Potency [11] | Potency [12] | Potency [14]
active: Potency [13] 283 nM

O=C(Nc1ccccc1Cl)c1cnc2ccc(C3CCNCC3)cn12
inactive: Potency [8] | Potency [11] | Potency [12] | Potency [13] | Potency [5] | Potency [14] | Potency [15]

O=C(Nc1ccc(F)c(C(F)(F)F)c1)Nc1nnc(C2CCCCC2)s1
inactive: Potency [8] | Potency [11] | Potency [13] | Potency [14] | Potency [15]
active: Potency [12] 8910 nM

CCC(=O)N1CCc2cc(S(=O)(=O)NC(Cc3ccccc3)C(=O)Nc3ccc(C)cc3)ccc21 (configuration not stated)
inactive: Potency [8]

Nc1ncnc2c1ncn2[C@@H]1O[C@H](CN[S+](=O)([O-])NC(=O)c2cccc(-c3noc(-c4ccccc4F)n3)c2)[C@@H](O)[C@H]1O
inactive: Potency [8] | Potency [12]
active: Potency [11] 1200 nM | Potency [13] 252 nM | Potency [14] 14200 nM
